Consider 40 molecules from PubChem BioAssay (NCATS).

Several values for one entry are separate records, joined by “and”; a condition that tells them apart may be missing. Equal entries are not always repeated. Records with an inconclusive call do not appear. Unmarked numbers belong to inactive results. Calls follow the shape of the dose curve; as a rule, active = well fitted activation curve with a large enough effect; inconclusive = small, poorly fitted or top-dose-only effect; inactive = no such curve, though single readings can be large or run the other way.

The assay deals with Cellular tumor antigen p53 (Homo sapiens) (UniProt P04637). As to the kind of experiment: Primary qHTS for small molecule compounds that upregulate eGFP-tagged delta133p53alpha (in N-terminal) cells. (AID 2060322).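 Also: cells pre-induced with doxycycline then dosed without doxycycline; series mostly up to about 56 µM; 0% = DMSO vehicle and 100% = reference activator; nearly all actives have a fitted effect of over 75% in size.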 Particulars: NCI-H358 eGFP-delta133p53alpha fluorescence, 24 h; activation: stronger effect = higher value. Summed up: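 NCI-H358 cells pre-induced 24 h with 10 ng/ml doxycycline for eGFP-delta133p53alpha, plated dox-free and exposed 24 h at 37C to titrated compounds. Fixed, Hoechst-stained; gated GFP peak intensity by laser scanning cytometry, normalized to DMSO (0%) and 57.5 uM 5-azacytidine (100%).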
Sequence of Cellular tumor antigen p53 (Homo sapiens) (P04637 whole entry, looked up): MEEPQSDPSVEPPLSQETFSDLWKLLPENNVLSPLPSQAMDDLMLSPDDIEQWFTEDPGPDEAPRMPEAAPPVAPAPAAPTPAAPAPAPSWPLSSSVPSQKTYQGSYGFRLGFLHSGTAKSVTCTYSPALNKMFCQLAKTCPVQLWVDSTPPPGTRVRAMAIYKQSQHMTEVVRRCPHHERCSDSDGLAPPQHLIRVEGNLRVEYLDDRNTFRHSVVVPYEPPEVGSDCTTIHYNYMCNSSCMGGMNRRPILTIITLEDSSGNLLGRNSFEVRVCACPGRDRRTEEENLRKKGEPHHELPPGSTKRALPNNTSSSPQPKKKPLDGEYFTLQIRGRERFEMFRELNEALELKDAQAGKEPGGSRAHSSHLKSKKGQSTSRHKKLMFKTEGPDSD
(Quantitative high-throughput screening tests each substance at several concentrations.)
Take `O=c1[nH]ccc2c(O)cccc12`: the activation was -33.7%.

For `O=S(=O)(c1cccc2c(Cl)cccc12)N1CCCNCC1`, the activation was -18.2%.

With `COc1ccc(CCN(C)CCCC(C#N)(c2cc(OC)c(OC)c(OC)c2)C(C)C)cc1OC` (stereo not given), the activation is -8.73%.

For `NC[C@H]1O[C@@H](n2cnc3c(N)ncnc32)[C@H](O)[C@@H]1O`, the activation was 4.39%.

For `COc1ccc(-c2ccc(N)[n+](CCCC(=O)O)n2)cc1`, the activation was -20%.

For the molecule `CC[C@H]1OC(=O)[C@H](C)C(O[C@H]2C[C@@](C)(OC)[C@@H](O)[C@H](C)O2)[C@H](C)[C@@H](OC2O[C@H](C)C[C@H](N(C)C)[C@H]2O)[C@](C)(O)C[C@@H](C)CN(C)[C@H](C)[C@@H](O)[C@]1(C)O` (stereo not given in full), the activation was -28.2%.

As to `CC1=NS(=O)(=O)c2cc(Cl)ccc2N1`, the activation was 19.8% and -34.3%.

As to `CSc1nc(N)c2ncn([C@@H]3O[C@H](COP(=O)(O)OP(=O)(O)OP(=O)(O)O)[C@@H](O)[C@H]3O)c2n1`, the activation was 7.61%.

In the case of `NC1=NCC2c3ccccc3Cc3ccccc3N12` (stereo not given), the activation is -14.2% and -12.4%.

`NCCCCC(=O)O`: the activation was -27.1%.

On to `CN(C)CCC=C1c2ccccc2CCc2ccccc21`, for which the activation is -12.6% and -30.9%.

For `CC(C)(C)NCC(O)c1cc(O)cc(O)c1` (stereo not given), the activation was 2.51% and 8.65%.

Turning to `CCN(CC)CCOCCOC(=O)C1(c2ccccc2)CCCC1`, the activation was -17.5% and -6.79%.

Take `C=CC(C)=C[C@@]1(C)SC(=O)C(C)=C1O`: the activation was 0.958%.

Consider `COC(=O)[C@H](NC(=O)c1cc(-c2ccccc2)nc2ccccc12)c1ccccc1`, for which the activation was 6.75%.

With `COc1cc(N)c(Cl)cc1C(=O)OCCN1CCCCC1`, the activation was -2.92%.

In the case of `CCCN(CCC)CCc1cccc2c1CC(=O)N2`, the activation was 6.69% and 9.01%.

For the molecule `CCc1ccc2c(-c3cccc(Cl)c3)nc(=O)n(CC)c2n1`, the activation is -40.5%.

With `CCCCCCCCc1ccc(-c2ccc(C(=O)O)cc2)cc1`, the activation was -87.3%.

Consider `O=[N+]([O-])c1ccc(CSc2ncnc3c2ncn3[C@@H]2O[C@H](CO)[C@@H](O)[C@H]2O)cc1`, for which the activation is -20.8%.

Turning to `N#CC(C#N)=C(N)/C(C#N)=C/c1ccc(O)cc1`, the activation was -15.2%.

`O=C(O)CC[C@@H](C(=O)O)N1C(=O)c2ccccc2C1=O`: the activation was -14.6%.

In the case of `CC(=O)OCC1=C(C(=O)O)N2C(=O)[C@@H](NC(=O)Cc3cccs3)[C@H]2SC1`, the activation was 27.7% and 1.09%.

As for `CN(C)CC[C@@H](c1ccc(Cl)cc1)c1ccccn1`, the activation was -9.6% and -8.57%.

On to `CC1CNCCN1S(=O)(=O)c1cccc2cnccc12` (stereo not given), for which the activation was -28.4%.

`COc1cc(CC(=O)O)ccc1O`: the activation is -3.12%.

On to `CN1C(=O)CC[C@H]1c1cccnc1`, for which the activation is -11.7% and 28%.

In the case of `NOCC(=O)O`, the activation is -16.6%.

On to `NCC1OC(O[C@H]2[C@H](O)[C@@H](OC3C(O)C(N)CC(N)C3OC3OC(CO)C(O)C(O)C3N)O[C@@H]2CO)C(N)C(O)C1O` (stereo not given in full), for which the activation was 6.76%.

As to `NCCSSCCN`, the activation is 43.3%.

As to `O=C(CCNNC(=O)c1ccncc1)NCc1ccccc1`, the activation was -11.9% and -31.2%.

Consider `C[C@]12CC[C@@H]3c4ccc(O)cc4CC[C@H]3[C@@H]1CCC2=O`, for which the activation is 11.7%.

As for `Nc1nc(Cl)nc2c1ncn2[C@@H]1O[C@H](CO)[C@@H](O)[C@H]1O`, the activation is -6.39%.

Take `CNCCC(Oc1ccccc1OC)c1ccccc1` (stereo not given): the activation is -3.68%.

`Cc1nc2ccccn2c(=O)c1CCN1CCC(C(=O)c2ccc(F)cc2)CC1`: the activation is 0.565% and -12%.

On to `NC(CCCP(=O)(O)O)C(=O)O` (stereo not given), for which the activation is 34.5%.

On to `O=C(O)CC1CCCc2ccccc2C1O` (stereo not given), for which the activation was 5.92%.

For `CCN1CCC[C@H]1CNC(=O)c1c(O)c(Cl)cc(Cl)c1OC`, the activation is -10% and -6.2%.

For `CC[C@H](NC(=O)c1c(C)c(-c2ccccc2)nc2ccccc12)c1ccccc1`, the activation was -16.3%.

In the case of `CCOC(=O)C1=C(C)NC(C)=C(C(=O)OC)C1c1cccc(Cl)c1Cl` (stereo not given), the activation is 16.4% and -13.8%.
